Screening data: PubChem BioAssay, National Center for Advancing Translational Sciences (NCATS)
The entries come from a sample that favours hits as a whole.
TDP1 cell CPT: DT40-hTDP1 cell growth loss with CPT. chicken DT40 Tdp1-/-;hTDP1 cells + 20 nM CPT, ATP luminescence, 48 h. Potency, µM (top dose mostly 46.2 µM), without a hit: top-dose activity change, negative = growth inhibition, hits mostly inhibitors. actives 12% (n = 420,000); further: potency means the concentration at half of the fitted maximal effect; nearly all actives have a fitted effect of over 55% in size
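Chicken DT40 Tdp1-/- cells complemented with human TDP1, 400 cells/well, exposed to compounds plus 20 nM camptothecin for at least 48 h at 37 C; viability read as ATP content by CellTiter-Glo luminescence.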
HT1080 IDH1KD tx: toxicity to HT-1080 IDH1 knockdown cells (counter line); Potency, µM (top dose mostly 46.1 µM), for inactives: at the highest dose activity, negative = toxicity, actives largely listed as cytotoxic; AID 686971; HT-1080 IDH1 knockdown viability, ATP luminescence, 48 h; actives 2% (n = 360,000);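 further: potency means the concentration at half of the fitted maximal effect; 0% = DMSO wells and -100% = cell-free medium wells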
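Viability of IDH1-knockdown HT-1080 fibrosarcoma cells was assessed by CellTiter-Glo after 48 h at 37 °C with titrated compound; concentration-effect curves were classified by fit quality and response size.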
IL-1B inflam inh: inhibitors of inflammasome signaling (IL-1 beta secretion) | actives 4.7% (n = 360,000) | THP-1 LPS/ATP IL-1B secretion, AlphaLISA, 16 h; stronger effect = lower value | activity change, % at 57.5 µM; in the data active means activity change below about -50%; inconclusive means mostly about -30% to -49%
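Secreted IL-1B measured by AlphaLISA bead assay after 16 h compound exposure of THP-1 cells; compounds (final up to 57.5 uM) added 1 h before LPS (250 ng/mL) and ATP (1.25 mM) stimulation; lower signal means less secretion.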
12-LOX inh: blocks human arachidonate 12S-lipoxygenase; AID 1671190; actives 1.1% (n = 580,000); purified 12hLO, xylenol orange hydroperoxide absorbance; Potency, µM (doses to about 108 µM), without a hit: top-dose activity change, negative = inhibition, hits mostly inhibitors; P18054; further: potency means the concentration at half of the fitted maximal effect
Target sequence (P18054 whole entry, looked up): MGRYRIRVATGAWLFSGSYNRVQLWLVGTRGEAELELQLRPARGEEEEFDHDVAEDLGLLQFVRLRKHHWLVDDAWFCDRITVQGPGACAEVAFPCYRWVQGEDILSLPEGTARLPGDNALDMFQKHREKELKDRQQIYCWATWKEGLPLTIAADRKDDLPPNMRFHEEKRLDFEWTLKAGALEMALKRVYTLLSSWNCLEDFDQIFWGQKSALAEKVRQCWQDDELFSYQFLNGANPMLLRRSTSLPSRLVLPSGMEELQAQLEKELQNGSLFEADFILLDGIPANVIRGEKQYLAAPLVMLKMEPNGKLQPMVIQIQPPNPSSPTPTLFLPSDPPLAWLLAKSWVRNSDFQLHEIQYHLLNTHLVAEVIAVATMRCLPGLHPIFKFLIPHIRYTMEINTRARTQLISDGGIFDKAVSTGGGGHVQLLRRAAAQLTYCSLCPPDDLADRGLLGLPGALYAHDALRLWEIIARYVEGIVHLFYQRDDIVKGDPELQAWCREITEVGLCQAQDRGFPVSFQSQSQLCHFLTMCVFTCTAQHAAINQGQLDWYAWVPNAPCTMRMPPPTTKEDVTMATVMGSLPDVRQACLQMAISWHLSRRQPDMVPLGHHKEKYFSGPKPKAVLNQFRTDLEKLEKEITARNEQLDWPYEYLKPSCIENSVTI
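Purified human 12hLO at 150 nM in 25 mM Hepes, 0.01% Triton X-100, pH 7.0, preincubated 15 min at room temperature with compound. Reaction started with 40 uM arachidonic acid, 30 min at room temperature. Hydroperoxide measured by Fe-xylenol orange, 573/405 nm absorbance ratio.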
HT1080-NT tox: kills 2HG-producing HT-1080-NT fibrosarcoma cells | HT-1080-NT fibrosarcoma viability, CellTiter-Glo ATP luminescence, 48 h | Potency, µM (top dose mostly 46.1 µM), inactives show top-dose activity, negative = less viability, actives largely listed as cytotoxic | actives 1.6% (n = 360,000) | AID 686970;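 further: NT is the 2HG producing partner of a matched IDH1 knockdown line; potency means the concentration at half of the fitted maximal effect; 0% = DMSO-treated cells and -100% = media-only wells without cells; nearly all actives have a fitted effect of over 55% in size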
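Toxicity toward the 2HG-producing NT line was scored as %Activity, normalised to DMSO and no-cell wells, from CellTiter-Glo luminescence after 48 hours' treatment.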
DT40 TDP1 no CPT: qHTS for Inhibitors of human tyrosyl-DNA phosphodiesterase 1 (TDP1): qHTS in cells in absence of CPT. actives 15% (n = 420,000). DT40 Tdp1-/- hTDP1 cells, no CPT, ATP luminescence, 48 h. AID 686978, 2013. Potency, µM (highest dose often 46.2 µM), inactives show at the top dose activity change, negative = growth inhibition, hits mostly inhibitors; further: potency means the concentration at half of the fitted maximal effect; nearly all actives have a fitted effect of over 55% in size
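Growth of hTDP1-complemented DT40 Tdp1-knockout cells is measured by ATP luminescence after at least 48 hr compound exposure at 37 °C, with DMSO substituting for the 20 nM CPT used in the parallel screen.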
* marks the source's active call; other numbers are inactive results; ? = inconclusive; . = no result shown; [ ] = dose if it differs, or a comment. Unless noted, the call rests on the fitted dose curve; in most records, active means well fitted curve in the direction sought with a large enough effect; inconclusive means small, poorly fitted or top-dose-only effect, or another doubt; inactive means no such curve, though single readings can be large; an effect the other way counts as inactive or inconclusive. Unless noted, on the % scale 0 is the no-effect control and ±100 the full control effect.

SMILES	TDP1 cell CPT	HT1080 IDH1KD tx	IL-1B inflam inh	12-LOX inh	HT1080-NT tox	DT40 TDP1 no CPT
CC(=O)N1CCCc2cc(S(=O)(=O)NCc3ccc(C)cc3)ccc21	?	-13%	9	-7%	2%	13µM*
CCNc1c(NC(=O)c2ccccc2OC)c(=O)oc2ccccc12	.	.	.	-3%	.	.
CCN(CCC#N)c1ccc(/C=C/c2ccnc3ccccc23)cc1	?	.	.	.	.	20µM*
O=C(Cn1cnc2ccccc21)Nc1cccc(S(=O)(=O)N2CCCC2)c1	5.8µM*	-16%	-13	.	-6%	4.1µM*
C#C[C@]1(O)CCC2C3CCC4=CC(=O)CC[C@@H]4C3CC[C@@]21C (stereo not given in full)	?	0%	8	-2%	12%	-27%
COc1ccc(CNC[C@H]2COCc3nc4cc(C(F)(F)F)ccc4n32)cn1	.	.	.	19%[176 µM]	.	.
CC(=O)Nc1ccccc1N(C)S(=O)(=O)c1ccc(C)cc1	23µM*	?	24	4%	-23%	23µM*
C[C@H]1[C@@H]2[C@@H](O)C([C@H](C)C(=O)N3CCc4ccccc4C3)CC[C@@]2(C)CC[C@@H]1NC(=O)c1cnccn1 (stereo not given in full)	.	.	.	36%	.	.
Nc1c2c(nc3ccccc13)N(c1ccccc1)CC2	15µM*	-14%	-9	?	-13%	?
CC(C)CCNC(=O)C1CCN(C(=O)c2cc3sccc3n2Cc2ccc(Cl)cc2)CC1	18µM*	.	.	-1%	.	9.2µM*
CCCCCCNC(=O)O[C@H]1Cn2c(=O)n(CCCCCC)c(=O)n2[C@@H]2CN(S(=O)(=O)c3ccc(C)cc3)C[C@]12O	?	?	?	?	?	21µM*
CCOc1ccc(-c2nnc(SCc3nnc(-c4ccccc4)o3)n2-c2ccccc2F)cc1	16µM*	-3%	-4	0%	2%	23µM*
CC(Cc1c[nH]c2ccccc12)NC(=O)CNc1nc(Cl)nc2nc[nH]c12 (stereo not given)	.	.	.	3%	.	.
O=C(NC1CCCC1)c1ccc(Oc2nccnc2Sc2ccccc2)cc1	.	.	.	-20%	.	.
COC(=O)Cc1c(OC)ccc2cc(Br)ccc12	.	.	.	44%	.	.
COc1ccc(NC(=O)c2cccn2-c2nnc(N3CCCCC3)s2)cc1	?	.	.	0%	.	?
COc1cccc2cc(-c3cc(=O)oc4cc(O)ccc34)c(=O)oc12	.	.	.	-24%	.	.
O=C(Nc1ccccc1)Nc1ccc(F)cc1F	?	-5%	-12	-15%	-1%	23µM*
Fc1ccc(-c2noc3ncnc(NCc4ccc(Cl)cc4)c23)cc1	?	.	.	-15%	.	?
COC(=O)c1c(-c2ccc(F)cc2)csc1NC(=O)c1ccc(OC)cc1	.	.	.	14%	.	.
CN1C2CCC1/C(=C\c1ccccc1)C(=O)/C2=C\c1ccccc1	12µM*	?	-95*	-3%	?	6.5µM*
O=C(Nc1ccc(F)cc1F)C1CCN(c2ncnc3c2sc2cccc(F)c23)CC1	6.5µM*	-3%	27	16%	0%	16µM*
Cc1ccc(-n2c(-c3ccc(Br)cc3)c[n+]3c2CCc2ccc4cccnc4c2-3)cc1	0.29µM*	4µM*	-105*	?	?	0.29µM*
O=S(=O)(Nc1cccc2cccnc12)c1ccc(F)cc1	.	.	.	19%	.	.
N#Cc1ccc(/C=N/NC(=O)c2cc(-c3cccs3)nc3ccccc23)cc1	9.2µM*	10µM*	7	?	?	21µM*
SMILES	TDP1 cell CPT	HT1080 IDH1KD tx	IL-1B inflam inh	12-LOX inh	HT1080-NT tox	DT40 TDP1 no CPT
Cc1cc(C)c(NC(=O)c2sc3nc4c(cc3c2N)C(=O)CC(C)(C)C4)c(C)c1	?	-1%	-23	-14%	3%	18µM*
COc1ccc(-c2csc(-c3c(N)c(C(=O)c4ccccc4)n4ccccc34)n2)cc1OC	4.1µM*	.	.	-24%	.	2.3µM*
Cc1cccc(NC(=S)N/N=C/c2cccc([N+](=O)[O-])c2)c1	?	6%	15	.	7%	?
CN(C)C(=S)NC1CCS(=O)(=O)C1 (stereo not given)	3%	0%	12	-4%	9%	4%
N#C/C(=N\Nc1ccccc1[N+](=O)[O-])C(=N)N1CCCCC1	5.8µM*	2%	1	?	-13%	5.8µM*
Cc1ccc(O)c(C(=O)N(C)Cc2c(F)cccc2Cl)c1	.	.	.	40µM*	.	.
CCOC(=O)c1sc(NC(=O)c2ccc(Br)o2)cc1C	?	-24%	?	-5%	0%	16µM*
Cn1cccc1C(=O)NCC1(C)CCOCC1	.	.	.	39%	.	.
CS(=O)(=O)N(Cc1ccccc1)c1ccccc1C(=O)Nc1ccccc1C(=O)NCc1ccco1	-14%	-5%	7	9%	0%[9.24 µM]	-28%
COc1cc([N+](=O)[O-])cc(/C=N/NC(=O)C(O)(c2ccccc2)c2ccccc2)c1O	4.1µM*	?	-7	4%	?	?
COC(=O)C1=CN(Cc2ccc(OC)c(OC)c2)C=C(C(=O)OC)C1c1cccc(F)c1	16µM*	-4%	49	-8%	-2%	18µM*
COc1ccc(Nc2nc(N3CCN(c4ccc(F)cc4)CC3)nc3c2cnn3C)cc1	.	.	.	-57%	.	.
Cc1ccc(O)c(CNc2cnc3ccccc3c2)c1	-20%	?	-88*	-8%	-14%	?
N#Cc1cn(-c2ccccc2)nc1C(=O)c1ccccc1	?	-12%	-3	5%	-15%	12µM*
Cc1cc(C)c(S(=O)(=O)N2CCN(C(=O)c3cc(=O)[nH]c4ccccc34)CC2)c(C)c1	15µM*	-4%	-13	-3%	-5%[9.24 µM]	16µM*
CCc1nc2ccc(C(=O)NCc3cccs3)cn2c1N(C)Cc1nccs1	?	-9%	-54*	9%	4%	21µM*
O=C(CSc1nc2c([nH]c3ccccc32)c(=O)n1-c1ccccc1)Nc1ccc2c(c1)OCCO2	?	.	.	6%	.	?
COc1cccc(-c2cnc(C(O)c3ccc(Cl)cc3)[nH]2)c1 (stereo not given)	26µM*	-3%	35	-7%	4%	?
